From article PMC4552634, “A New Set of Chemical Starting Points with Plasmodium falciparum Transmission-Blocking Potential for Antimalarial Drug Discovery” (PLoS ONE, 2015)
Among all 13,000 compounds or so, about 3,200 (25%) showed an effect of 50% or more. This is one part of the list.

system: P. falciparum stage V gametocytes; set-up: BacTiter-Glo ATP luminescence viability of purified stage V gametocytes in 384-well plates, per cent inhibition versus DMSO; conditions: 48 h, 5 µM; inhibitor

Structure (SMILES)	% Inhibition [%]
O=C(Nc1ccc2c(c1)CCN2C1CCN(Cc2cccc(C(F)(F)F)c2)C1)c1ccco1 (stereo not drawn) [TCMDC-135065]	-42.49
O=C(Nc1ccc(OC2CCN(Cc3ccc(F)cc3)C2)c(Cl)c1)c1ccccc1 (stereo not drawn) [TCMDC-133762]	42.11
O=S1(=O)C=C(c2ccccc2)CC1 [TCMDC-125863]	-1.513
O=C(c1ccc(O)c(-c2cc(Cl)cc(Cl)c2)c1)N(CCO)CCO [TCMDC-140160]	-5.034
c1ccn2c(-c3ncnc(NCc4ccc5c(c4)CCO5)n3)cnc2c1 [TCMDC-135175]	28.7
CC(CN(C)C)C(=O)Nc1cccc(-c2ccc(-c3nc4ccc(F)cc4[nH]3)cc2)c1 (stereo not drawn) [TCMDC-137106]	-31.14
CN1CCC(C(=O)N(Cc2ccc(-c3ccc(CNCCc4ccc(S(C)(=O)=O)cc4)cn3)cc2)C2Cc3ccccc3C2)CC1 [TCMDC-141508]	99.19
CCCCCCN1CCCN(Cc2cccc(C(=O)Nc3ccc(C(C)(C)C)cc3)c2)CC1 [TCMDC-135993]	-6.517
O=[N+]([O-])c1cccc(-c2nc(-c3ccc(Br)cc3)[nH]c2-c2ccc(Br)cc2)c1 [TCMDC-124605]	-41.82
Cc1ccc(NC(=O)c2ccc(CN3CCCN(CCC(C)C)CC3)cc2)cc1C [TCMDC-136443]	-19.3
Cc1cc(N2CCCCC2)nc2ccc(NC(=O)c3cc(=O)c4ccccc4o3)cc12 [TCMDC-123602]	13.04
C[C@H](Nc1c(Nc2ccc3[nH]ccc3c2)c(=O)c1=O)C1CCCCC1 [TCMDC-138193]	-95.47
O=C(NC1CCN(c2ccc(F)cc2[N+](=O)[O-])CC1)c1cccs1 [TCMDC-133786]	14.81
Brc1ccc(Nc2nc(NCc3ccccc3)c3ccccc3n2)cc1 [TCMDC-124574]	42.06
COc1ccc2nccc([C@@H](O)CN3CCC(NCc4ccc5nnsc5c4)CC3)c2c1 [TCMDC-140923]	19.95
CN(C)Cc1ccc(-c2ccc(NC(=O)c3ccc4c(=O)n(Cc5ccccc5)cnc4c3)cc2)cc1 [TCMDC-132361]	121.5
Cc1ccc2nc(C)n(C3CCN(C(=O)Cc4ccc(F)c(F)c4)CC3)c2c1 [TCMDC-124793]	84.63
Cc1cccc2[nH]c(-c3ccc(-c4cccc(CN5CCN(CCO)CC5)c4)cc3)nc12 [TCMDC-133029]	-7.664
CC(=O)C=C1CC(=O)N(C[C@@H](O)[C@H]2O[C@@H]3OC(C)(C)O[C@@H]3[C@H]2O)c2ccccc2N1 [TCMDC-138271]	11.95
O=C1OC2(CN1CC1CCN(Cc3ccc(O)cc3Cl)C1)c1ccccc1-c1ccccc12 (stereo not drawn) [TCMDC-136313]	14.23
O=C(C=Cc1cccs1)Nc1ccc(-c2nc3ccccc3[nH]2)cc1 [TCMDC-123926]	-97.24
